# Source: PubChem (The Scripps Research Institute Molecular Screening Center)
# MITF inh: inhibitors of human MITF. AlphaScreen MITF homodimerization, bead proximity signal. inhibition, % at 2.6 µM. actives 0.91% (n = 650,000); in the data active = inhibition above about 50%;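 note: 0% = vehicle wells with protein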
# GPR151 ag: activators of human GPR151. Q8TDV0. PathHunter beta-arrestin GPR151 cells, luminescence. activation, % at 11.2 µM. actives 1% (n = 650,000). AID 1508602; in the data active = activation above about 4.9%;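 note: 0% = median of compound wells and 100% = cells with positive control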
# Target sequence (Q8TDV0 whole entry, looked up): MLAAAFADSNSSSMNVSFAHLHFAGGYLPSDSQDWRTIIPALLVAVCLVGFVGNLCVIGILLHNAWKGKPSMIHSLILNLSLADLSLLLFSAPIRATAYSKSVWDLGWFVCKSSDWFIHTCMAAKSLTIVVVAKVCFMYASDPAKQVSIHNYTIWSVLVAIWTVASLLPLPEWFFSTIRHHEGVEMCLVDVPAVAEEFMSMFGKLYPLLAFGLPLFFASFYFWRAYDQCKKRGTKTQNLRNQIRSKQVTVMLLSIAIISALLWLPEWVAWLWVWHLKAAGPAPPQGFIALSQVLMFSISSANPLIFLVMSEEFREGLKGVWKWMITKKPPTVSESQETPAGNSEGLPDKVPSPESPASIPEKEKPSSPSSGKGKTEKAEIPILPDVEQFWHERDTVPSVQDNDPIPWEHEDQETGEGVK
# TEAD-YAP inh: TEAD-YAP interaction inhibition. HEK-TIYL cells, TEAD-Gal4/YAP UAS-luciferase luminescence. inhibition, % at 9.12 µM. actives 1.4% (n = 640,000); in the data active = inhibition above about 32%;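 note: 0% = median of test compound wells and 100% = reference inhibitor wells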
# FBW7 activator: human FBW7 E3 ligase activation, primary screen | AlphaScreen FBW7–phospho-cyclin E peptide binding, activator screen | AID 1259310 | normalized activity (activation), % at 26.1 µM | actives 0.13% (n = 650,000) | Q969H0; in the data active = normalized activity above about 1.9%;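 note: purified mutant Fbw7 with reduced substrate affinity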
# * = called active by the depositor. Shown are actives, neighbours in structure and some others; about 3.4% of the full set was active somewhere.
SMILES,MITF inh,GPR151 ag,TEAD-YAP inh,FBW7 activator
NS(=O)(=O)c1cc(C(=O)NCCOc2ccc(Cl)cc2)c(Cl)cc1Cl,-7,-1,37*,0
CC(=O)Oc1ccc(-c2nc3ccc(C)cc3s2)cc1,1,-6,98*,0
COc1ccc(C(=O)CCC(=O)N2CCOc3ccc(C(C)(O)CN(C)C)cc3C2)cc1 (centres undefined),-2,0,4,0
COc1ccc(C(=O)Nc2cccc(OC(=O)c3ccc(C)c(S(=O)(=O)N4CCOCC4)c3)c2)cc1,-8,-3,66*,0
CCCCOc1ccc(C(=O)CCC(=O)O)cc1,-11,3,0,0
CCOc1ccccc1OCC(=O)N/N=C/c1ccccc1O,-6,0,59*,-2
COc1ccc(Nc2nsc(C(=O)c3ccc(F)cc3)c2N)cc1,-4,-1,44*,0
COC(=O)c1cccc(OCC(O)Cn2c(C)nc3ccccc32)c1 (centres undefined),5,1,39*,0
CC(C)n1cnc2c(NCc3ccccc3)nc(-c3ccc(C(=O)N4CCN(C)CC4)cc3)nc21,11,0,-3,0
N=c1sc2c(n1CC(=O)c1ccc(F)cc1)CCCC2,-5,-9,56*,0
CC1CCc2c(sc(NC(=O)c3cccs3)c2C(=O)O)C1 (centres undefined),1,1,61*,0
Oc1c(C(c2ccc(C(F)(F)F)cc2)N2CCOCC2)ccc2cccnc12 (centres undefined),17,1,82*,0
COC(=O)C1=C(C)N(Cc2ccc(C)cc2)C(=O)/C1=C\c1ccc(OC)cc1,5,0,-9,0
COc1cccc(-c2cc(=O)c3ccccc3o2)c1N,-11,-2,-53,0
CC(C)n1cnc2c(NCc3cccnc3)nc(-c3ccc(C(N)=O)cc3)nc21,26,0,39*,0
O=C(N/N=C/c1cc(Cl)ccc1O)C(=O)Nc1ccccc1OC(F)(F)C(F)F,-6,1,79*,0
COC(=O)c1ccc(NC(=O)CC2C(=O)N(c3ccc(F)cc3)C(=S)N2CCc2ccc(OC)c(OC)c2)cc1 (centres undefined),0,1,-8,0
Cc1ccc(CN2CCNC(=O)C2CC(=O)NCCCn2ccnc2C)o1 (centres undefined),11,-1,-10,0
O=C(Nc1cccc(-c2nnc(-c3ccccc3)o2)c1)C(F)(F)F,-5,-2,-23,0
COc1ccc(-n2ncc3c(Nc4cc(Cl)ccc4OC)ncnc32)cc1,33,1,41*,0
CCNc1nc(NCC)nc(N/N=C/c2ccc(OC)c(OCc3ccccc3)c2)n1,1,-2,10,0
Cn1c(-c2ccc3c(c2)OCO3)cn2cc(-c3cccc([N+](=O)[O-])c3)nc12,7,-1,98*,0
Cc1csc(NC(=O)CSc2nnc(-c3cccnc3)n2-c2ccccc2C)n1,-2,1,62*,0
Oc1ccc(-c2cn3ccsc3n2)cc1,12,-2,73*,0
O=C(N/N=C/c1cccc(O)c1)c1ccc(F)cc1,8,-1,35*,0
SMILES,MITF inh,GPR151 ag,TEAD-YAP inh,FBW7 activator
CCN1CCN(Cc2nnnn2Cc2ccco2)CC1,10,-1,17,0
COc1cccc(/C=N/NC(=O)CCn2nnc3ccccc32)c1O,-6,0,7,0
COc1ccc(OCc2n(CC(=O)OC3CC(C)CCC3C(C)C)c3ccccc3[n+]2C)cc1 (centres undefined),8,1,41*,0
O=C(Nc1ccc(-c2nc3ccccc3o2)cc1)C1CCN(Cc2ccccn2)CC1,-2,0,-5,0
Cc1ccc(C)c(NC(=O)CN(C)S(=O)(=O)c2ccc(Br)cc2)c1,-5,0,6,0
NC(=O)C1CCN(Cc2ccc(Cl)cc2)CC1,9,1,-7,0
CCN1C=C(C(=O)OC)C(c2cccc(OCc3ccccc3)c2)C(C(=O)OC)=C1,4,1,-2,2.0*
CCS(=O)(=O)c1ncc(Cl)c(C(=O)Nc2ccc(C)c(C)c2)n1,-5,-2,35*,0
COc1ccc([C@@H](C)NC(=O)CCC2(Cc3ccc(C)cc3)CCC(=O)N2)cc1 (some centres undefined),0,1,9,0
CCOc1cc(/C=C(/C#N)C(=O)Nc2ccc(O)cc2)ccc1O,-12,1,50*,0
O=C1NC2(CCN(Cc3cccs3)CC2)Oc2ccccc21,-9,-1,3,0
COc1ccc(CNC(=O)c2ccc(OC(C)C)cc2)cc1,5,-1,-37,0
COc1ccc(CCNc2cc(N3CCN(C(=O)c4ccc(Br)cc4)CC3)ccc2[N+](=O)[O-])cc1OC,-7,-1,-3,0
CCCN(CC1CC1)C(=O)CCC1(Cc2ccc(OC)cc2F)CCC(=O)N1 (centres undefined),12,1,-4,1
CCN(CC)C(=O)C1CCCN(c2nc(NCCN(C(C)C)C(C)C)c3ncn(-c4ccccc4)c3n2)C1 (centres undefined),7,-1,41*,0
